# Test results taken from paper PMC4336329 (PLoS ONE, 2015).
# The campaign covered roughly 310,000 compounds. About 14,000 (4.5%) showed an effect of 50% or more. The effect is printed as a negative number. Shown is part of a subset that was picked to be rich in strong results.
# Biological target: human ether-à-go-go-related gene (hERG) potassium channel (human, UniProt Q12809)
# Assay: primary screen, population patch clamp on CHO cells stably expressing hERG; higher = less effect of the substance
# 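Note: peak tail current of the secondary pulse compared with the same well before compound.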
# Sequence of human ether-à-go-go-related gene (hERG) potassium channel (Q12809 whole entry, looked up): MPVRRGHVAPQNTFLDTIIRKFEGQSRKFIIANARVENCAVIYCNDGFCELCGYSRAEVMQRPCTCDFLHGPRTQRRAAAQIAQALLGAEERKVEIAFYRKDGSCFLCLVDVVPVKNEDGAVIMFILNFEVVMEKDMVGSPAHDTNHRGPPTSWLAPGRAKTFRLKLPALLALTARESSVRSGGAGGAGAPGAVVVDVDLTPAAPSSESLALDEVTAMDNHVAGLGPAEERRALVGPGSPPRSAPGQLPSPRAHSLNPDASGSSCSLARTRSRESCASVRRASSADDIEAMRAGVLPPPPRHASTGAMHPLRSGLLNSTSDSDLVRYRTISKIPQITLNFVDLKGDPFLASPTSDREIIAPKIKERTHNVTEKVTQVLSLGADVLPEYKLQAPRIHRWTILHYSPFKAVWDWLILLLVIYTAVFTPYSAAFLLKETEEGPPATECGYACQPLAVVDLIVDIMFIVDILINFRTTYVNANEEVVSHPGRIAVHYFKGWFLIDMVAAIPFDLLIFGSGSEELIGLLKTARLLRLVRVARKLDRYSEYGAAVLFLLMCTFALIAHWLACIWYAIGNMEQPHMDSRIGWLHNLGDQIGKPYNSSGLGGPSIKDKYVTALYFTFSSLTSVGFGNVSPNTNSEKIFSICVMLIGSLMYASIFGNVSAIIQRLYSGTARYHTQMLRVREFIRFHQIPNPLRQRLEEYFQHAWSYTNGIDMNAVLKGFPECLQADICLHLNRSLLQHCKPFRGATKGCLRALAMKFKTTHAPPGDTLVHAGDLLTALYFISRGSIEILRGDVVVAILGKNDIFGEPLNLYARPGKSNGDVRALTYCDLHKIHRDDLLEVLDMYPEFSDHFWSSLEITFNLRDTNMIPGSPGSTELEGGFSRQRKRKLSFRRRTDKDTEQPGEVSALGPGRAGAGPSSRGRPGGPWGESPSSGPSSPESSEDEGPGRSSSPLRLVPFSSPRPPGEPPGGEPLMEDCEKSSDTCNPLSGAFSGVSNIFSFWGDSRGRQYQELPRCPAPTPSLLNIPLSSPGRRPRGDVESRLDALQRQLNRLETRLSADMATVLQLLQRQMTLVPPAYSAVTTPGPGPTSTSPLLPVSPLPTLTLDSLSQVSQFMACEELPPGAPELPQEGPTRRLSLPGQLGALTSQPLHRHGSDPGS
row,SMILES,"hERG current change (%, negative = inhibition) at 10uM [%]"
1,CCCCn1c(-c2ccco2)nc2ccccc2c1=O,-12.2
2,CN(Cc1ccccc1)C1CCCN(C(=O)c2ccc(Cl)s2)C1 (centres unmarked),-30.4
3,CC(C)CCN1CCN(C2CCN(c3ccccc3)CC2)CC1CCO (centres unmarked),-60.9
4,Cc1sc2ncnc(N3CCC(C(=O)N(C)CC(=O)Nc4ccc(Cl)c(C(F)(F)F)c4)CC3)c2c1C,3.47
5,O=C(NCCCNc1ccc(C(F)(F)F)cc1[N+](=O)[O-])c1cc(F)c(F)cc1Cl,-15.7
6,Cc1cc(C(=O)NC(=S)Nc2cccc(NC(=O)C(C)C)c2)ccc1[N+](=O)[O-],3.95
7,COc1ccc(/C=N/Nc2nc3ccccc3o2)cc1OC,13.3
8,O=C(COC(=O)c1cc([N+](=O)[O-])ccc1N1CCOCC1)Nc1cccc(F)c1,-28.5
9,O=C(Nc1ccccc1)N(Cc1ccc(Cl)cc1)CC(O)C(F)(F)F (centres unmarked),8.33
10,CCc1nc(N2CCN(C(=O)c3ccccc3)CC2)c2c3c(sc2n1)CCCC3,-12.2
11,Cc1ccc2cc(S(=O)(=O)NCCC(=O)O)ccc2c1,-2.04
12,Cn1cccc1/C=C1\SC(=S)N(NC(=O)c2ccccc2Cl)C1=O,1.91
13,O=c1oc2ccccc2cc1N1CCOCC1,-7.08
14,Nc1nnc(CSCc2ccc(Cl)cc2Cl)s1,0.235
15,O=C1c2ccccc2CN1CCSC(=S)N1CCOCC1,-8.59
16,CCn1c(Cn2nnc(-c3ccccc3)n2)nnc1SCC(=O)Nc1ccccc1,-7.39
17,CCC(=NCCCn1ccnc1)c1c(O)n(Cc2ccccc2)c(=O)[nH]c1=O,-68
18,COc1ccc(-c2csc(N3CCN(S(=O)(=O)c4ccc5c(c4)NC(=O)CO5)CC3)n2)cc1,17.2
19,Cc1ccc(Nc2ccccc2)nn1,18.6
20,CCOC(=O)c1ccc(NC(=S)NNC(=O)C2(C)CC2(Cl)Cl)cc1 (centres unmarked),28.4
21,Cc1ccc(NC(=O)COC(=O)COc2cccc3c2OC(C)(C)C3)cc1C,-13.9
22,COc1ccc(OCC(O)Cn2c(=N)n(CCN3CCOCC3)c3ccccc32)cc1.Cl (centres unmarked),-34.7
23,COc1cc(/C=N/NC(=O)CCN2CCCCC2)ccc1O,-12

row,SMILES,"hERG current change (%, negative = inhibition) at 10uM [%]"
1,Nc1nnc(/C=C/c2ccccc2Cl)s1,12.1
2,O=C(CCc1nc2sc3c(c2c(=O)[nH]1)CCCC3)Nc1ccccc1Cl,7.93
3,CCn1c(SCc2nc3ccccc3c(=O)[nH]2)nnc1-c1ccncc1,-11.7
4,CCN(CC)Cc1c(O)ccc2occ(C(=O)c3ccccc3)c12,-72.6
5,CN(Cc1nc2ccccc2c(=O)[nH]1)C(=O)COc1ccccc1Cc1ccccc1,-43.3
6,Cc1ccc(S(=O)(=O)N2CCN(C(=O)CCC(=O)NC3CCCc4ccccc43)CC2)cc1 (centres unmarked),-17.3
7,Cc1ccccc1C1NC(=S)NC2=C1C(=O)CC(C)(C)C2 (centres unmarked),18.5
8,CCN(CC(=O)NCc1ccc(F)cc1)C(=O)C(C)Oc1cccc(Cl)c1 (centres unmarked),-54.4
9,CN(C)CCCNC(=O)c1cc(C(=O)c2ccccc2)c[nH]1,10.5
10,N#C/C(C(=O)N1CCOCC1)=C1\Nc2ccccc2S1,2.1
11,Cc1ccc(C)c(S(=O)(=O)N2CCCOC2CNC(=O)C(=O)NCc2ccccn2)c1 (centres unmarked),5.01
12,O=C(NCc1ccc2c(c1)OCO2)C1CC(=O)N(C2CCCCCC2)C1 (centres unmarked),-11.3
13,Cc1cc(C)cc(N(C(=O)c2snc(C(N)=O)c2N)C(C(=O)NCC2CCCO2)c2cccs2)c1 (centres unmarked),-18.7
14,CCCCC(O)CN1CCC(c2ccccc2)CC1 (centres unmarked),-56.6
15,CCOc1ccccc1NC(=O)Nc1cc(S(=O)(=O)N(C)C)ccc1C,15
16,COc1ccc(-n2c(C)cc(C)c(C(C)=O)c2=S)cc1,-2.39
17,Cc1ccccc1N1CCN(C(=O)CN2C(=O)c3ccccc3C2=O)CC1,-11.8
18,COc1cc(-c2noc(C)c2C(=O)NCCc2c[nH]c3ccccc23)cc(OC)c1OC,0.397
19,O=C(NCCc1ccccc1)c1ccc(Cl)c(S(=O)(=O)N2CCCC2)c1,-23.1
20,CCC1CCCCN1CCCNC(=O)C1CCN(c2nnc(-n3cccc3)s2)CC1 (centres unmarked),-18.7
21,CC1=CN2C(=NC(=O)CC2(C)C(=O)N(CC(=O)NC2CCCC2)Cc2ccccc2)C=C1 (centres unmarked),9.32
22,O=C(CCN1N=C(c2ccccc2)CCC1=O)NCCCN1CCOCC1,21.2
23,COc1ccc(C(=O)NCc2cc(C)nc3ccccc23)cc1OC,-8.56

row,SMILES,"hERG current change (%, negative = inhibition) at 10uM [%]"
1,CC1CC(C)CN(C(=O)c2ccc3nc[nH]c3c2)C1 (centres unmarked),4.05
2,COc1ccccc1/C=C\C=N\NC(=O)CCn1nnc2ccccc21,-3.44
3,COc1cc(N2C(=O)c3ccccc3C2=O)c(Cl)cc1C(=O)OCC(=O)NCc1ccco1,-56.1
4,Cc1ccccc1CCN1CCCC(CN(C)C(=O)C(=O)c2ccco2)C1 (centres unmarked),-70.1
5,Cc1ccc(CNC(=O)COC(=O)c2ccc(Cl)c(N)c2)cc1,-3.37
6,Cc1nnc(OCc2nc3ccccc3n2C)c2ccccc12,-27.4
7,COCCNC(=O)CSc1nc2ccccc2c(=O)n1CC1CCCO1 (centres unmarked),-11.9
8,CC(=O)c1c(C)nc(-c2ccc3c(c2)OCO3)n1O,0.643
9,Cl.O=[N+]([O-])c1ccc(N2CCCNCC2)c2ncccc12,-64.8
10,Cl.Cn1nnnc1SCCNCc1ccccc1OCc1ccc(Cl)cc1,-53.4
11,COc1ccccc1CCC(=O)N(C)C1CCCN(Cc2ccccc2F)C1 (centres unmarked),-28
12,Cn1c(=O)n(Cc2ccccc2)c(=O)c2c1nc1n2CCCN1CCc1ccccc1,-26
13,O=C(Cc1ccc(-n2c(=O)c3ccccc3n(Cc3ccc(F)cc3)c2=O)cc1)NCC1CCCO1 (centres unmarked),-19.6
14,O=C(CN1CCOCC1)Nc1ccc(NC(=O)c2ccccc2F)cc1,10.7
15,CCN1CCN(C(=O)COc2cc(=O)n(CC)c3ccccc23)CC1,-2.67
16,CCOC(=O)c1ccc(NC(=O)c2ccc(OC(C)C)c(OC)c2)cc1,-3.47
17,Cc1ccsc1C(=O)C1CCCN(Cc2cnc(N)nc2)C1 (centres unmarked),-4.85
18,O=C(COc1cccc(-n2cnnn2)c1)Nc1ccccc1,-26.4
19,O=C(Cn1c(CO)nc2ccccc21)Nc1ccccc1Cl,25.1
20,O=C1C2CC=C(Cl)CC2C(=O)N1CCC[n+]1cccc2ccccc21 (centres unmarked),8.95
21,CCC(C)NC(=O)CCc1nnc2ccc(N3CCC(C)CC3)nn12 (centres unmarked),3.66
22,COC(=O)/C(C#N)=C\c1c(OC)[nH]c2ccccc12,14
23,O=C(CNC(=O)c1ccc(F)cc1)N/N=C/c1cn[nH]c1-c1ccccc1,-18.1

row,SMILES,"hERG current change (%, negative = inhibition) at 10uM [%]"
1,CCN(CC)CCOC(=O)C(O)(c1ccccc1)c1ccccc1.Cl,-42.1
2,O=C(Cc1ccsc1)NNC(=O)c1ccc(F)cc1,-18.8
3,CCOC(=O)c1ccc(NC(=O)c2cccc(C)c2[N+](=O)[O-])cc1,4.73
4,CC(C)Oc1ccc(CNC(=O)C2CCCN(S(=O)(=O)N3CCOCC3)C2)cc1 (centres unmarked),-20.8
5,NNC(=O)CCN1CCN(C(c2ccccc2)c2ccccc2)CC1,-7.7
6,Cc1cc(C)nc(NC(N)=NC(C)c2ccccc2)n1 (centres unmarked),-0.0621
7,Cl.OC(COc1ccccc1)CN1CCN(Cc2ccc3c(c2)OCO3)CC1 (centres unmarked),-60.5
8,O=C(NCc1ccco1)C1CCN(S(=O)(=O)Cc2ccccc2)CC1,-5.29
9,Cc1ccc(NC(=O)[C@H](Cc2c[nH]c3ccccc23)NC(=O)[C@@H]2Cc3ccccc3CN2)c(C)c1,-30.1
10,N#Cc1ccc(/C=N/NC(=O)c2cccc(S(=O)(=O)N3CCOCC3)c2)cc1,13.3
11,Cc1ccc(S(=O)(=O)N2CCN(C(=O)COC(=O)CSc3cc(C)ccc3C)CC2)c(C)c1,-6.13
12,Cn1nnnc1SCC(=O)N1CCN(c2ccc(Cl)cc2)CC1,-51.2
13,Cc1cccc(-c2nnc(SCC#N)n2-c2cccc(Cl)c2)c1,-62.5
14,O=CNCC(=O)NC1CCCCCC1,20.5
15,CC(C)(C)C(=O)NC(=S)NNC(=O)c1sc2ccccc2c1Cl,5.79
16,O=C(Cn1nc(-c2ccccc2)ccc1=O)NCCN1CCN(c2cccc(Cl)c2)CC1,-24.4
17,CCCCCCCNC1=CC(=O)CC(c2ccco2)C1 (centres unmarked),-76.9
18,CCN(CC(=O)NCc1ccc(F)cc1)CC(=O)Nc1cc(S(=O)(=O)N(C)C)ccc1C,-75.6
19,N=c1n(CC(=O)c2ccc(Br)cc2)c2ccccc2n1Cc1ccccc1.[Br-],-9.25
20,O=C(NCc1cccnc1)Nc1cccc(F)c1,7.53
21,COc1cccc(CC(NC(C)=O)C(=O)NC2CCN(c3c(Cc4ccccc4)c(C)nc4ncnn34)CC2)c1 (centres unmarked),-0.458
22,CC[C@]12CCCN3CCc4c(n(c5ccccc45)[C@](O)(C(=O)OC)C1)[C@@H]32,-72.4
23,O=C(CCc1nnc(-c2ccc3c(c2)OCO3)o1)N1CCC(c2ccc(F)cc2)C1 (centres unmarked),-56
